Out of some 5,500 compounds screened, about 2,000 (36%) were called active. Roughly 18% stayed inconclusive and do not appear here. Rule as the data show it: active = normalized growth mostly below about 0.91 (no sharp cut-off); inconclusive = no clear call, values can overlap the other calls; inactive = mostly above about 0.92. The list shows a part of the results.
Assay: chemical genetic growth profiling, strain panel (AID 1159580);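 also: tested at 20 µM; growth read once vehicle control cultures reached saturation at 30 °C; 1 = growth at the plate median or of vehicle wells; lower values mean less growth of the strain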
Details: S. cerevisiae deletion strains, growth OD
[1] = locus YAR019C, strain CDC15, active compounds read low
[2] = locus YBL105C, strain PKC1, active compounds read low
[3] = locus YBR135W, strain CKS1, active compounds read low
[4] = locus YBR136W, strain MEC1, active compounds read low
[5] = locus YBR160W, strain CDC28, active compounds read low
[6] = locus YDL017W, strain CDC7, active compounds read low
[7] = locus YDL028C, strain MPS1, active compounds read low
[8] = locus YDL101C, strain DUN1, active compounds read low
[9] = locus YDL108W, strain KIN28, active compounds read low
[10] = locus YDL132W, strain cdc53, active compounds read low
[11] = locus YDL214C, strain PRR2, active compounds read low
[12] = locus YDR052C, strain DBF4, active compounds read low
[13] = locus YDR226W, strain ADK1, active compounds read low
[14] = locus YDR477W, strain SNF1, active compounds read low
[15] = locus YER123W, strain YCK3, active compounds read low
[16] = locus YER133W, strain GLC7, active compounds read low
[17] = locus YFL009W, strain cdc4, active compounds read low
[18] = locus YFL029C, strain CAK1, active compounds read low
[19] = locus YFR003C, strain YPI1, active compounds read low
[20] = locus YFR019W, strain FAB1, active compounds read low
[21] = locus YFR028C, strain CDC14, active compounds read low
[22] = locus YGR040W, strain KSS1, active compounds read low
[23] = locus YGR052W, strain FMP48, active compounds read low
[24] = locus YGR092W, strain DBF2, active compounds read low
[25] = locus YHR030C, strain SLT2, active compounds read low
[26] = locus YHR079C, strain IRE1, active compounds read low
[27] = locus YHR082C, strain KSP1, active compounds read low
[28] = locus YHR205W, strain SCH9, active compounds read low
[29] = locus YIL147C, strain SLN1, active compounds read low
[30] = locus YJL095W, strain BCK1, active compounds read low
[31] = locus YJL128C, strain PBS2, active compounds read low
[32] = locus YJL157C, strain FAR1, active compounds read low
[33] = locus YJR016C, strain ILV3, active compounds read low
[34] = locus YJR066W, strain TOR1 (second series), active compounds read low
[35] = locus YJR066W, strain TOR1, active compounds read low
[36] = locus YKL048C, strain ELM1, active compounds read low
[37] = locus YKL067W, strain YNK1, active compounds read low
[38] = locus YKL101W, strain HSL1, active compounds read low
[39] = locus YKL193C, strain SDS22, active compounds read low
[40] = locus YKL203C, strain TOR2, active compounds read low
[41] = locus YLR113W, strain HOG1, active compounds read low
[42] = locus YLR133W, strain CKI1, active compounds read low
[43] = locus YLR403W, strain SFP1, active compounds read low
[44] = locus YML070W, strain DAK1, active compounds read low
[45] = locus YMR001C, strain CDC5, active compounds read low
[46] = locus YMR205C, strain PFK2 (second series), active compounds read low
[47] = locus YMR277W, strain FCP1, active compounds read low
[48] = locus YNL006W, strain LST8, active compounds read low
[49] = locus YNL020C, strain ARK1, active compounds read low
[50] = locus YNL161W, strain CBK1, active compounds read low
[51] = locus YNL183C, strain NPR1, active compounds read low
[52] = locus YNL207W, strain RIO2, active compounds read low
[53] = locus YNL222W, strain SSU72, active compounds read low
[54] = locus YNL307C, strain MCK1 (second series), active compounds read low
[55] = locus YOL078W, strain AVO1, active compounds read low
[56] = locus YOL136C, strain PFK27, active compounds read low
[57] = locus YOR061W, strain CKA2, active compounds read low
[58] = locus YOR119C, strain RIO1, active compounds read low
[59] = locus YOR231W, strain MKK1, active compounds read low
[60] = locus YOR329C, strain SCD5, active compounds read low
[61] = locus YPL031C, strain PHO85, active compounds read low
[62] = locus YPL153C, strain RAD53, active compounds read low
[63] = locus YPL204W, strain HRR25, active compounds read low
[64] = locus YPL209C, strain IPL1, active compounds read low
[65] = locus YPL256C, strain CLN2, active compounds read low
[66] = locus YPR025C, strain CCL1, active compounds read low
[67] = locus YPR106W, strain ISR1, active compounds read low
[68] = locus YPR111W, strain DBF20, active compounds read low
[69] = strain NNK1, active compounds read low
[70] = strain TSCII, active compounds read low
[71] = locus YAL013W, strain DEP1, active compounds read low
[72] = locus YBR229C, strain ROT2, active compounds read low
[73] = locus YDR150W, strain NUM1, active compounds read low
[74] = locus YEL061C, strain CIN8, active compounds read low
[75] = locus YGR078C, strain PAC10, active compounds read low
[76] = locus YHR087W, strain rtc3, active compounds read low
[77] = locus YJR043C, strain POL32, active compounds read low
[78] = locus YJR075W, strain HOC1, active compounds read low
[79] = locus YKL190W, strain CNB1, active compounds read low
[80] = locus YLR039C, strain RIC1, active compounds read low
[81] = locus YLR058C, strain SHM2 (second series), active compounds read low
[82] = locus YLR085C, strain ARP6, active compounds read low
[83] = locus YLR262C, strain YPT6, active compounds read low
[84] = locus YML094W, strain GIM5, active compounds read low
[85] = locus YMR219W, strain ESC1, active compounds read low
[86] = locus YMR263W, strain SAP30, active compounds read low
[87] = locus YMR307W, strain GAS1, active compounds read low
[88] = locus YNL153C, strain GIM3, active compounds read low
[89] = locus YNL298W, strain CLA4 (second series), active compounds read low
[90] = locus YNL322C, strain KRE1, active compounds read low
[91] = locus YNR030W, strain Alg12, active compounds read low
[92] = locus YOL006C, strain TOP1, active compounds read low
[93] = locus YPL055C, strain LGE1, active compounds read low
[94] = locus YPL241C, strain CIN2, active compounds read low
[95] = locus YPR135W, strain CTF4, active compounds read low

Measured: normalized growth

CCOC(=O)c1ccc(N=Cc2cc(Cl)cc(Cl)c2O)cc1
active: [11] 0.3 | [14] 0.289 | [15] 0.157 | [16] 0.344 | [20] 0.153 | [22] 0.349 | [23] 0.257 | [24] 0.135 | [25] 0.135 | [26] 0.131 | [27] 0.2 | [28] 0.221 | [30] 0.136 | [32] 0.181 | [34] 0.289 | [35] 0.169 | [36] 0.405 | [37] 0.274 | [38] 0.323 | [40] 0.296 | [41] 0.166 | [42] 0.208 | [43] 0.166 | [44] 0.198 | [46] 0.308 | [49] 0.175 | [51] 0.229 | [54] 0.175 | [56] 0.153 | [57] 0.193 | [58] 0.368 | [59] 0.131 | [61] 0.245 | [62] 0.213 | [63] 0.196 | [65] 0.152
inactive: [1] 0.934 | [2] 0.949 | [3] 0.95 | [4] 0.954 | [5] 0.946 | [6] 0.94 | [7] 0.946 | [8] 0.946 | [9] 0.948 | [10] 0.975 | [12] 0.95 | [13] 0.969 | [17] 0.964 | [18] 0.923 | [19] 0.939 | [21] 0.957 | [29] 0.937 | [31] 0.908 | [33] 0.963 | [39] 0.957 | [45] 0.943 | [47] 0.96 | [48] 0.952 | [50] 0.965 | [52] 0.951 | [53] 0.956 | [55] 0.922 | [60] 0.942 | [64] 0.952 | [66] 0.948 | [67] 0.958 | [68] 0.955 | [69] 0.952 | [70] 0.913

CCOC(=O)c1ccc(NC(=S)N2CCOCC2)cc1
inactive: [71] 1.01 | [72] 0.979 | locus YCL061C, strain MRC1, active compounds read low 0.939 | [8] 0.978 | [73] 0.945 | [74] 0.985 | [75] 0.99 | [25] 0.956 | [76] 0.974 | [77] 0.962 | [78] 0.947 | [79] 1.01 | [80] 1 | [81] 1.02 | [82] 0.991 | [83] 1 | [84] 0.978 | [85] 0.999 | [86] 0.933 | [87] 0.965 | [88] 0.982 | [89] 0.951 | [90] 1.01 | [91] 1.01 | [92] 0.805 | [93] 0.888 | [94] 0.988 | [95] 0.972

Cc1cc(N=Cc2cc(Cl)cc(Cl)c2O)no1
inactive: [1] 0.945 | [2] 0.964 | [3] 0.971 | [4] 0.953 | [5] 0.964 | [6] 0.968 | [7] 0.95 | [8] 0.965 | [9] 0.957 | [10] 0.975 | [12] 0.972 | locus YDR054C, strain cdc34, active compounds read low 0.965 | [13] 0.974 | [17] 0.97 | [18] 0.958 | [19] 0.95 | [21] 0.971 | [29] 0.946 | [31] 0.952 | [33] 0.973 | [39] 0.971 | [45] 0.963 | [47] 0.968 | [48] 0.969 | [50] 0.967 | [52] 0.977 | [53] 0.96 | [55] 0.967 | [60] 0.952 | [64] 0.969 | [66] 0.969 | [67] 0.976 | [68] 0.972 | [69] 0.965 | [70] 0.96
active: [11] 0.561 | [14] 0.526 | [15] 0.307 | [16] 0.576 | [20] 0.517 | [22] 0.574 | [23] 0.504 | [24] 0.187 | [25] 0.26 | [26] 0.249 | [27] 0.493 | [28] 0.407 | [30] 0.259 | [32] 0.478 | [34] 0.565 | [35] 0.387 | [36] 0.651 | [37] 0.521 | [38] 0.5 | [40] 0.613 | [41] 0.337 | [42] 0.486 | [43] 0.375 | [44] 0.372 | [46] 0.514 | [49] 0.462 | [51] 0.429 | [54] 0.37 | [56] 0.349 | [57] 0.32 | [58] 0.571 | [59] 0.272 | [61] 0.483 | [62] 0.405 | [63] 0.467 | [65] 0.343

CCOC(=O)c1ccc(N2CCOCC2)c(N=Cc2cc(Cl)ccc2O)c1
active: [72] 0.901 | locus YDL134C, strain PPH21, active compounds read low 0.781 | [74] 0.757 | [75] 0.892 | [25] 0.266 | [78] 0.855 | [79] 0.678 | [80] 0.434 | [82] 0.508 | [83] 0.38 | [84] 0.822 | [87] 0.41 | [89] 0.754 | [91] 0.885 | [92] 0.323 | [95] 0.516
inactive: [71] 0.94 | [8] 0.928 | [73] 0.91 | [76] 0.915 | [77] 0.946 | [81] 0.96 | [85] 0.947 | [86] 0.917 | [88] 0.951 | [90] 0.99 | [93] 0.884 | [94] 0.908

CCOC(=O)CCC(C#N)(c1ccc(Cl)cc1)N1CCOCC1 (configuration not stated)
inactive: [71] 0.99 | [72] 0.997 | [8] 1.04 | [73] 1.05 | [74] 1 | [75] 1.01 | [25] 0.979 | [76] 0.978 | [77] 1.02 | [78] 1.01 | [80] 1.11 | [81] 0.982 | [82] 0.962 | [83] 1.01 | [84] 0.99 | [85] 0.983 | [86] 1.02 | [88] 0.993 | [89] 0.996 | [90] 0.988 | [91] 0.985 | [92] 0.904 | [93] 0.943 | [94] 0.992 | [95] 1.01

Cc1cc(N=C(N)N=C(N)N)no1
inactive: [71] 1.01 | [72] 1.01 | [8] 1.02 | [73] 0.902 | [74] 1 | [75] 1.01 | locus YGR229C, strain SMI1, active compounds read low 0.993 | [25] 1 | [76] 1.02 | locus YJL187C, strain SWE1, active compounds read low 1 | [77] 0.998 | [78] 1 | [79] 1 | [80] 1.01 | [81] 1.01 | [82] 0.988 | [83] 1.01 | [84] 1.03 | [85] 1 | [86] 1 | [87] 0.969 | locus YNL128W, strain TEP1, active compounds read low 1.02 | [88] 1 | [89] 1.02 | [90] 1 | [91] 1.01 | [92] 1.02 | [93] 0.964 | [94] 1.01 | [95] 1.07
